Results reported in PubChem BioAssay AID1159580 (chemical genetic matrix, 2015).
The whole screen tested about 5,500 compounds, of which about 2,000 (36%) were called active. About 18% were inconclusive and are not listed. No stated cut-off is given here; in the data, active means normalized growth mostly below about 0.91 (no sharp cut-off); inconclusive means no clear call, values can overlap the other calls; inactive means mostly above about 0.92. The list shows a part of the results.

Assay: chemical genetic growth profiling, strain panel (AID 1159580);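 further: tested at 20 µM; growth read once vehicle control cultures reached saturation at 30 °C; 1 = growth at the plate median or of vehicle wells; lower values mean less growth of the strain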
Conditions: growth OD

Measured: normalized growth

CC1=C2CCC3C(CC[C@]4(C)C(=O)CCC34)[C@@]2(C)CCC1=O (some centres not stated)
active: S. cerevisiae deletion strains, locus YLR039C, strain RIC1, active compounds read low 0.587 | S. cerevisiae deletion strains, locus YLR262C, strain YPT6 (second series), active compounds read low 0.655 | S. cerevisiae deletion strains, locus YLR418C, strain cdc73, active compounds read low 0.771 | S. cerevisiae deletion strains, locus YMR223W, strain ubp8, active compounds read low 0.9 | S. cerevisiae deletion strains, locus YNL071W, strain lat1, active compounds read low 0.863 | S. cerevisiae deletion strains, locus YNL307C, strain MCK1, active compounds read low 0.695 | S. cerevisiae deletion strains, locus YNR052C, strain pop2, active compounds read low 0.89 | S. cerevisiae deletion strains, locus YOR184W, strain ser1, active compounds read low 0.719 | S. cerevisiae deletion strains, locus YPL078C, strain atp4, active compounds read low 0.887
inactive: S. cerevisiae deletion strains, locus YJR075W, strain HOC1, active compounds read low 0.968 | S. cerevisiae deletion strains, locus YKL009W, strain mrt4, active compounds read low 0.948 | S. cerevisiae deletion strains, locus YKL068W, active compounds read low 0.985 | S. cerevisiae deletion strains, locus YKL085W, strain MDH1 (second series), active compounds read low 0.983 | S. cerevisiae deletion strains, locus YKL085W, strain MDH1, active compounds read low 0.983 | S. cerevisiae deletion strains, locus YKL160W, strain elf1, active compounds read low 0.936 | S. cerevisiae deletion strains, locus YKL190W, strain CNB1, active compounds read low 0.98 | S. cerevisiae deletion strains, locus YKR001C, strain vps1, active compounds read low 0.9 | S. cerevisiae deletion strains, locus YKR026C, strain gcn3, active compounds read low 0.998 | S. cerevisiae deletion strains, locus YKR091W, strain srl3, active compounds read low 0.985 | S. cerevisiae deletion strains, locus YLL001W, strain dnm1, active compounds read low 0.937 | S. cerevisiae deletion strains, locus YLL026W, active compounds read low 0.994 | S. cerevisiae deletion strains, locus YLL041C, strain sdh2, active compounds read low 0.984 | S. cerevisiae deletion strains, locus YLR027C, strain aat2, active compounds read low 0.948 | S. cerevisiae deletion strains, locus YLR058C, strain SHM2, active compounds read low 0.976 | S. cerevisiae deletion strains, locus YLR102C, strain apc9, active compounds read low 0.977 | S. cerevisiae deletion strains, locus YLR113W, strain HOG1, active compounds read low 0.974 | S. cerevisiae deletion strains, locus YLR221C, strain rsa3, active compounds read low 0.994 | S. cerevisiae deletion strains, locus YLR258W, strain gsy2, active compounds read low 0.959 | S. cerevisiae deletion strains, locus YLR262C, strain YPT6, active compounds read low 0.613 | S. cerevisiae deletion strains, locus YLR268W, strain sec22, active compounds read low 1.02 | S. cerevisiae deletion strains, locus YLR320W, strain mms22, active compounds read low 0.94 | S. cerevisiae deletion strains, locus YLR330W, strain CHS5, active compounds read low 0.982 | S. cerevisiae deletion strains, locus YLR342W, strain FKS1 (second series), active compounds read low 0.811 | S. cerevisiae deletion strains, locus YLR342W, strain FKS1, active compounds read low 0.951 | S. cerevisiae deletion strains, locus YLR357W, strain rsc2, active compounds read low 1.01 | S. cerevisiae deletion strains, locus YLR370C, strain arc18, active compounds read low 0.986 | S. cerevisiae deletion strains, locus YLR371W, strain rom2, active compounds read low 0.983 | S. cerevisiae deletion strains, locus YLR384C, strain iki3, active compounds read low 0.983 | S. cerevisiae deletion strains, locus YML016C, strain PPZ1, active compounds read low 0.965 | S. cerevisiae deletion strains, locus YML032C, strain rad52, active compounds read low 0.966 | S. cerevisiae deletion strains, locus YML120C, strain ndi1, active compounds read low 0.955 | S. cerevisiae deletion strains, locus YML124C, strain tub3, active compounds read low 0.969 | S. cerevisiae deletion strains, locus YMR058W, strain fet3, active compounds read low 0.976 | S. cerevisiae deletion strains, locus YMR078C, strain ctf18, active compounds read low 0.953 | S. cerevisiae deletion strains, locus YMR125W, strain sto1, active compounds read low 0.993 | S. cerevisiae deletion strains, locus YMR129W, active compounds read low 0.993 | S. cerevisiae deletion strains, locus YMR205C, strain PFK2, active compounds read low 0.9 | S. cerevisiae deletion strains, locus YMR231W, strain pep5, active compounds read low 0.976 | S. cerevisiae deletion strains, locus YMR263W, strain SAP30, active compounds read low 0.971 | S. cerevisiae deletion strains, locus YMR307W, strain GAS1, active compounds read low 0.759 | S. cerevisiae deletion strains, locus YNL067W, strain RPL9B, active compounds read low 0.987 | S. cerevisiae deletion strains, locus YNL128W, strain TEP1, active compounds read low 0.99 | S. cerevisiae deletion strains, locus YNL153C, strain GIM3, active compounds read low 0.99 | S. cerevisiae deletion strains, locus YNL183C, strain NPR1, active compounds read low 0.839 | S. cerevisiae deletion strains, locus YNL209W, strain ssb2, active compounds read low 0.962 | S. cerevisiae deletion strains, locus YNL233W, strain BNI4, active compounds read low 0.962 | S. cerevisiae deletion strains, locus YNL248C, strain rpa49, active compounds read low 1.01 | S. cerevisiae deletion strains, locus YNL250W, strain rad50, active compounds read low 0.951 | S. cerevisiae deletion strains, locus YNL271C, strain bni1, active compounds read low 0.957 | S. cerevisiae deletion strains, locus YNL298W, strain CLA4, active compounds read low 0.929 | S. cerevisiae deletion strains, locus YNL322C, strain KRE1 (second series), active compounds read low 0.986 | S. cerevisiae deletion strains, locus YNL322C, strain KRE1, active compounds read low 0.983 | S. cerevisiae deletion strains, locus YNR049C, strain mso1, active compounds read low 0.997 | S. cerevisiae deletion strains, locus YOL006C, strain TOP1, active compounds read low 0.729 | S. cerevisiae deletion strains, locus YOL012C, strain htz1 1.08 | S. cerevisiae deletion strains, locus YOL147C, strain pex11, active compounds read low 0.959 | S. cerevisiae deletion strains, locus YOR001W, strain rrp6, active compounds read low 1.01 | S. cerevisiae deletion strains, locus YOR061W, strain CKA2, active compounds read low 0.979 | S. cerevisiae deletion strains, locus YOR069W, strain VPS5, active compounds read low 0.973 | S. cerevisiae deletion strains, locus YOR070C, strain gyp1, active compounds read low 0.959 | S. cerevisiae deletion strains, locus YOR080W, strain dia2, active compounds read low 0.995 | S. cerevisiae deletion strains, locus YOR083W, strain WHI5, active compounds read low 0.915 | S. cerevisiae deletion strains, locus YOR106W, strain vam3, active compounds read low 0.944 | S. cerevisiae deletion strains, locus YOR136W, strain idh2, active compounds read low 0.961 | S. cerevisiae deletion strains, locus YOR144C, strain elg1, active compounds read low 0.958 | S. cerevisiae deletion strains, locus YOR231W, strain MKK1, active compounds read low 0.955 | S. cerevisiae deletion strains, locus YOR265W, strain rbl2, active compounds read low 0.985 | S. cerevisiae deletion strains, locus YOR270C, strain vph1, active compounds read low 0.844 | S. cerevisiae deletion strains, locus YOR290C, strain snf2, active compounds read low 0.898 | S. cerevisiae deletion strains, locus YOR316C, strain cot1, active compounds read low 0.98 | S. cerevisiae deletion strains, locus YPL051W, strain arl3, active compounds read low 0.921 | S. cerevisiae deletion strains, locus YPL055C, strain LGE1, active compounds read low 0.871 | S. cerevisiae deletion strains, locus YPL106C, strain sse1, active compounds read low 1 | S. cerevisiae deletion strains, locus YPL240C, strain hsp82, active compounds read low 0.987 | S. cerevisiae deletion strains, locus YPL241C, strain CIN2, active compounds read low 0.986 | S. cerevisiae deletion strains, locus YPL256C, strain CLN2, active compounds read low 0.927 | S. cerevisiae deletion strains, locus YPR119W, strain clb2, active compounds read low 0.979 | S. cerevisiae deletion strains, locus YPR141C, strain kar3, active compounds read low 0.951 | S. cerevisiae deletion strains, locus YPR163C, strain tif3, active compounds read low 0.927 | S. cerevisiae deletion strains, locus YPR167C, strain met16, active compounds read low 0.972 | S. cerevisiae deletion strains, strain wtn01, active compounds read low 0.964 | S. cerevisiae strains, strain wild type, active compounds read low 0.942
